# Data reported in publication PMC7826789 (International Journal of Molecular Sciences, 2021).
smiles,measurement,setting,value
COc1cc(C=NNc2ncnc3c2cnn3-c2ccccc2)ccc1O [GW513184X],Kinases covered,AurkA,AurkA
COc1cc(-c2cncc(-c3cnn(C4CCNCC4)c3)c2)cc(OC)c1OC [K05908],Kinases covered,BMPR1A,BMPR1A
same,Kinases covered,BMPR1B,BMPR1B
CC(C)N1CC(=O)N(C)c2cnc(Nc3cccc(S(=O)(=O)CCN4CCOCC4)c3)nc21 [BI00009348],Kinases covered,BMPR2,BMPR2
C=CC(=O)Nc1cc(-n2c(=O)ccc3cnc4ccc(-c5ccc(NS(C)(=O)=O)cc5)cc4c32)ccc1C [BMX-IN-1],Kinases covered,BMX,BMX
same,Kinases covered,BTK,BTK
COc1ccc2[nH]c3c4[nH]c5ccc(OC)cc5c4c4c(c3c2c1)C(=O)NC4=O [GW296115X],Kinases covered,BRSK1,BRSK1
same,Kinases covered,BRSK2,BRSK2
C#Cc1cccc(Nc2ncnc3cc(OC)c(OC4CCN(C)CC4)cc23)c1 [BI00007366],Kinases covered,BUB1,BUB1
COc1cc2ncnc(Nc3ccc(F)c(Cl)c3)c2cc1O[C@H]1CC[C@H](N)CC1 [BIBW3133BS],Kinases covered,BUB1,BUB1
CN(C)C/C=C/C(=O)Nc1ccc(C(=O)N2CCC[C@@H](Nc3ncc(Cl)c(-c4c[nH]c5ccccc45)n3)C2)cc1 [THZ531],Kinases covered,CDK12,CDK12
same,Kinases covered,CDK13,CDK13
COC[C@@H](C)N[C@H]1CC[C@H](Nc2cc(-c3cccc(NCC4(C#N)CCOCC4)n3)c(Cl)cn2)CC1 [NVP-2],Kinases covered,CDK13,CDK13
same,Kinases covered,CDK9,CDK9
Cn1cc(-c2ccc(-c3cncc(Cl)c3N3CCC4(CCNC4=O)CC3)cc2)cn1 [CCT251545],Kinases covered,CDK19,CDK19
same,Kinases covered,CDK8,CDK8
Cn1ncc2cc(-c3cnc(N)c(Cl)c3N3CCC4(CCNC4=O)CC3)ccc21 [CCT251921],Kinases covered,CDK19,CDK19
same,Kinases covered,CDK8,CDK8
CC(C)COC(=O)c1ccc2c(c1)/C(=C/Nc1ccc(S(N)(=O)=O)cc1)C(=O)N2 [GW416981X],Kinases covered,CDK3,CDK3
CCC(NN(C)C)=C1C(=O)Nc2ccc(C(C)=O)cc21 [BI00036838],Kinases covered,CDK7,CDK7
CN(C)C/C=C/C(=O)Nc1ccc(C(=O)Nc2cccc(Nc3ncc(Cl)c(-c4c[nH]c5ccccc45)n3)c2)cc1 [THZ1],Kinases covered,CDK7,CDK7
